Test results: PubChem BioAssay AID624267 (The Scripps Research Institute Molecular Screening Center, 2012)
Hit rate of the full screen: of about 360,000 compounds, about 1,400 (0.39%) were called active. The sample holds actives, similar compounds and a random draw of the others, so the mix is not that of the screen. No stated cut-off is given here; in the data, active means inhibition above about 21%; inactive means the rest.

biological target: Receptor-interacting serine/threonine-protein kinase 2 (Homo sapiens) (UniProt O43353); test: NOD2-RIPK2 binding disruptors in cells, primary screen, fluorescence, CHO cells, BLA complementation (AID 624267); conditions: CHO BLA complementation NOD2-RIPK2, CCF4 ratio; at 4.98 µM; active compounds read high;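 further: 0% = vehicle only and 100% = reference blocker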
Sequence (O43353 whole entry, looked up): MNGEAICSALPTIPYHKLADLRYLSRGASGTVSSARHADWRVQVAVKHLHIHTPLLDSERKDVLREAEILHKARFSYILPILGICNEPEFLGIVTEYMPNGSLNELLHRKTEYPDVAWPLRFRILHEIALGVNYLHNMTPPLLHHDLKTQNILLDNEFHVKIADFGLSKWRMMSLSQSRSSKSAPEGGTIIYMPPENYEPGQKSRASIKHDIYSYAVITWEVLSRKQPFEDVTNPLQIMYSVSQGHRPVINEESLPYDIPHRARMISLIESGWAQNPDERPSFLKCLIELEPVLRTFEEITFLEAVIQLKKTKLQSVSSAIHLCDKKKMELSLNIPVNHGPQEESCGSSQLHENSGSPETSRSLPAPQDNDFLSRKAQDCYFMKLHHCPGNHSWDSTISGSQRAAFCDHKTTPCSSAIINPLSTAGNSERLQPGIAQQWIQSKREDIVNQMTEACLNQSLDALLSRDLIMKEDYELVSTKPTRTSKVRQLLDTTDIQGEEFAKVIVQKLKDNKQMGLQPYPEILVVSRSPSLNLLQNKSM

Row | SMILES | inhibition
1 | O=C(CCc1ccccc1)NCCc1cccs1 | -5.14% (inactive)
2 | COc1cc(C(O)c2nc(-c3cccc(C(=O)O)c3)cs2)ccc1F (configuration not stated) | -2.31% (inactive)
3 | C[C@@H]1CN([C@H](C)CO)C(=O)c2cc(-c3ccc(F)cc3)cnc2O[C@H]1CN(C)C(=O)c1ccc(F)cc1 | -5.43% (inactive)
4 | CCc1ccccc1N(CC(=O)N1CCN(c2ccccc2F)CC1)S(C)(=O)=O | -2.64% (inactive)
5 | Nc1ncnc2c1ncn2[C@@H]1O[C@H](C(=O)NS(=O)(=O)c2c(Cl)nc3sccn23)[C@@H](O)[C@H]1O | -5.91% (inactive)
6 | COc1ccc(C)cc1NC(=S)Nc1ccccc1SC | -5.8% (inactive)
7 | CCCc1ccc(-c2csc(NC(=O)Cc3cccs3)n2)cc1 | 21.1% (active)
8 | NS(=O)(=O)c1cccc(NC(=O)COC(=O)c2cc([N+](=O)[O-])ccc2N2CCCC2)c1 | -11.1% (inactive)
9 | CC(=O)Nc1ccc(CNc2nc(NCCN(C)C)nc3cc(-c4ccccc4)sc23)cc1 | 11.1% (inactive)
10 | CCN(C(=O)CSc1cccc[n+]1[O-])c1ccccc1 | 1.91% (inactive)
11 | O=C(O)CCS(=O)(=O)c1ccc(-c2ccccc2)cc1 | -5.35% (inactive)
12 | O=C(Cc1csc(Nc2nc(=S)[nH]c3ccccc23)n1)NCCCN1CCN(c2cccc(Cl)c2)CC1 | 38.1% (active)
13 | Cc1ncoc1C(=O)N1CCCC(C(=O)c2ccc3c4c(cccc24)CC3)C1 (configuration not stated) | 1.4% (inactive)
14 | O=C(CNC(=O)Cc1ccccc1)NCC(=O)OCC(=O)c1ccccc1Cl | -8.44% (inactive)
15 | COc1ccc(C)cc1NC(=O)CCS(=O)(=O)c1cccc2nonc12 | 4.16% (inactive)
16 | CS(=O)(=O)N(CC(=O)N1CCCC1)Cc1ccccc1 | 3.45% (inactive)

Row | SMILES | inhibition
17 | CN(C)CCCNC(=S)N1CCC(c2nc3ccccc3[nH]2)CC1 | -7.82% (inactive)
18 | O=C(NN1C(=O)C2C3C=CC(O3)C2C1=O)c1ccncc1 (configuration not stated) | -1.04% (inactive)
19 | Cc1ccsc1-c1cc(C(=O)O)c2c(ccc3ccccc32)n1 | 0.09% (inactive)
20 | CN(C)/C=C(/C(=O)c1ccccc1)S(=O)(=O)c1ccc(Cl)cc1 | 10.5% (inactive)
21 | CCOc1ccc(/C(O)=C2/C(=O)C(=O)N(Cc3cccnc3)C2c2ccc(N(C)C)cc2)c(C)c1 (configuration not stated) | -5.35% (inactive)
22 | Cc1ccc(S(=O)(=O)Nc2ccc3c(c2)C(=O)N([C@H](C)CO)C[C@@H](C)[C@@H](CN(C)C(=O)Nc2cccc4ccccc24)O3)cc1 | -59.7% (inactive)
23 | Cc1cccc(N2O[C@H]3C=CC2CCCC3)n1 | 9.84% (inactive)
24 | CCN(C(=O)COC(=O)C1CCN(S(=O)(=O)c2ccc(C)c(C)c2)CC1)C1CCS(=O)(=O)C1 (configuration not stated) | -0.71% (inactive)
25 | O=[N+]([O-])c1ccc(C(S(=O)(=O)Cc2ccccc2)S(=O)(=O)Cc2ccccc2)cc1 | -0.41% (inactive)
26 | Cn1c(SCC(=O)NC2CCCCC2)nnc1-c1ccc(N)cc1 | -8.42% (inactive)
27 | CCOc1ccc(-c2nnc3ccc(SC)nn23)cc1 | 9.56% (inactive)
28 | Cc1ccc2[nH]c(C)c(CCNC(=O)NC3CCCCC3)c2c1 | 10.4% (inactive)
29 | COc1ccc(CNC(=O)CN2CCC(n3nnc4cc(F)ccc43)CC2)cc1 | -4.66% (inactive)
30 | Nc1c(C(=O)c2cccs2)sc2nsc(SCCN3CCCCC3)c12 | 37.8% (active)
31 | O=C(CCN1CCc2ccccc2C(O)(c2ccccc2)C1)c1ccc2c(c1)OCCO2 (configuration not stated) | 26.2% (active)
32 | Cc1cccc(COc2ccccc2/C=N/Nc2ccc([N+](=O)[O-])cc2)c1 | 31.1% (active)
